Among all 350,000 compounds or so, about 31,000 (8.9%) were called active. Roughly 15% stayed inconclusive and do not appear here. Calls come from the whole dose curve; as a rule, active = well fitted inhibition curve with a large enough effect; inconclusive = small, poorly fitted or top-dose-only effect; inactive = no such curve, though single readings can be large or run the other way. Shown is part of a subset that was picked to be rich in actives.
Biological target: Histone-lysine N-methyltransferase EHMT2 (Homo sapiens) (UniProt Q96KQ7)
Sequence (Q96KQ7 913-1193 limits assumed): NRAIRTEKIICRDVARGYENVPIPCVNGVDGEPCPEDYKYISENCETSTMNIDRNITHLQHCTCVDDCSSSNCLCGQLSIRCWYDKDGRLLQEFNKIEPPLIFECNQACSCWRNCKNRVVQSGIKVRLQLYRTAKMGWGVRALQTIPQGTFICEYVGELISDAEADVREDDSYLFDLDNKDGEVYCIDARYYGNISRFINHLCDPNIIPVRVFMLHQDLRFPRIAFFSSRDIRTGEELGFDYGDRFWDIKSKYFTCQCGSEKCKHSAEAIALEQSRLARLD
Experiment: qHTS Assay for Inhibitors of Histone Lysine Methyltransferase G9a; note: nearly all actives have a fitted effect of over 75% in size
Conditions: G9a H3K9 monomethylation, AlphaScreen, 2 h; series mostly up to 59 µM
Summary of the method: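 Compounds were preincubated with 20 nM G9a for 15 min, after which biotinylated H3K9 peptide (500 nM) and SAM (20 uM) started a 2 h room-temperature reaction. Monomethylated product was quantified by antibody-based AlphaScreen chemiluminescence.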
% is set by controls: 0 for no effect and ±100 for the full control effect; potency is the fitted concentration of half-maximal effect.

Potency, active:
COc1cc(OC)c(-n2cc(-c3ccc(Cl)cc3)[nH]c2=O)cc1Cl 31.6 µM
c1ccc(CSc2nnc(-c3ccco3)c(-c3ccco3)n2)cc1 6.31 µM
CCOC(=O)N1CCN(C(c2cccnc2)c2ccc3cccnc3c2O)CC1 (stereo unspecified) 0.316 µM
NCCCC[C@@H]1NC(=O)[C@H](CCC(=O)O)NC(=O)c2cc([N+](=O)[O-])cc(I)c2NCC[C@@H](C(N)=O)NC1=O 14.1 µM
Cc1ccc2nc(-c3ccc(O)cc3)c(Nc3ccc4c(c3)OCO4)n2c1 3.55 µM
CCOc1ccc(NS(=O)(=O)c2ccc(C(=O)NCC(c3ccccc3OC)N3CCCC3)cc2)cc1 (stereo unspecified) 1.26 µM
Cn1cnc([N+](=O)[O-])c1Nc1ccccc1O 25.1 µM
Cc1ccc(CSCC(N)C(=O)O)cc1 (stereo unspecified) 15.8 µM
O=C1CSC(=S)N1/N=C/c1ccc(O)c([N+](=O)[O-])c1 14.1 µM
O=C(O)CCCN1C(=O)c2ccccc2Sc2ncccc21 50.1 µM
COc1ccc(NCCc2ccccn2)cc1 39.8 µM
CCCCc1nc2ccccc2c(NC(=O)CN2CCN(C)CC2)c1CCC 10 µM
CN(C)c1ccc(C(CNC(=O)c2ccc(F)cc2)c2c[nH]c3ccccc23)cc1 (stereo unspecified) 10 µM
Cc1nc(SCc2ccc(F)cc2)c([N+](=O)[O-])[nH]1 25.1 µM
O=C(Nc1ccc(N2CCOCC2)cc1)c1ccc(-c2ccccc2[N+](=O)[O-])o1 17.8 µM
FC(F)(F)c1ccc2nnc(-c3c(Cl)cccc3Cl)n2c1 44.7 µM
Cc1n[nH]c(=O)c2c(NC(=O)CSc3ccccc3F)oc(C)c12 31.6 µM
CCC1=C/C(=C\c2ccc3c(c2)OCO3)C(=O)S1 11.2 µM
S=C(NCc1ccc2c(c1)OCO2)NCc1ccco1 31.6 µM

Potency, inactive:
Cc1ccc(NC(=S)NCCc2ccc(Cl)cc2)c(C)c1
Cc1ccc(CCNC(=O)c2ccc(CS(=O)(=O)Cc3cccc(C)c3)o2)cc1
COc1ccc(COCC(O)CN2CCC(C(N)=O)CC2)cc1 (stereo unspecified)
NC(=O)C1CCN(C2OC(=O)c3ccccc32)CC1 (stereo unspecified)
CCCc1ccc(OCC(O)CN2CCN(C(=O)OCC)CC2)cc1 (stereo unspecified)
CC(=O)c1c(C)[nH]c(C(=O)OCC(=O)Nc2c(C)n(C)n(-c3ccccc3)c2=O)c1C
CCc1ccc2c(c1)C(c1ccc([N+](=O)[O-])cc1)=NNC(c1ccccc1)=N2
COc1ccccc1N1CCN(S(=O)(=O)c2ccc(Cl)cc2)CC1
Cc1csc(NC(=O)C2CCN(S(=O)(=O)c3ccccc3)CC2)n1
CCOc1cccc2cc(-c3cn4c(n3)sc3cc(C)ccc34)c(=O)oc12
Nc1c(N(CCCO)C(=O)C2CCCC2)c(=O)[nH]c(=O)n1Cc1ccccc1
COc1ccc(CNC(=O)COCc2cc(-c3cccs3)on2)cc1OC
O=C(COC(=O)c1ncc(Cl)c(Cl)c1Cl)NCc1ccccc1
Cn1c(CCC(=O)Nc2ccccc2F)nnc1SCC(=O)Nc1ccccc1Cl
Cc1nn(Cc2ccccc2)c(C)c1C(=O)N1CCN(CC(=O)Nc2ccccc2Cl)CC1
Cc1n[nH]c(=O)n1-c1ccc(Oc2ccccc2)cc1
COc1cccc(C(=O)NNC(=O)c2ccccc2Br)c1
COC(=O)C1(C)NC(c2ccc(F)cc2)C2C(=O)N(c3ccccc3)C(=O)C21 (stereo unspecified)
COc1ccccc1CC(=O)Nc1ccc([N+](=O)[O-])cc1OC
O=C(NCc1ccc(Cl)cc1)c1cc(=O)nc2sc(-c3ccccc3)nn12
O=C1/C(=C\c2cccnc2)CN(Cc2ccccc2)C/C1=C\c1cccnc1
Cc1cccc(-c2nc(SCc3ccc(Br)cc3)n3[nH]c(=O)cc3n2)c1
Cc1ccc(N(C)C(=O)C2CCN(S(=O)(=O)c3ccc4c(c3)CCCN4C(=O)C3CCC3)CC2)cc1
CCc1nnc(SCC(=O)Nc2cc(OC)ccc2OC)nc1CC
Cc1ccc(Cl)cc1N1CCN(C(=O)c2cccn3c(=O)c4cc(Cl)ccc4nc23)CC1
O=C(O)c1cc(S(=O)(=O)N(Cc2ccccc2)c2cccc(C(F)(F)F)c2)ccc1Cl
O=S(=O)(c1ccccc1)c1nc(-c2ccccc2)oc1NCCCN1CCOCC1
COc1cccc(Cn2c(CNS(=O)(=O)c3ccc(Cl)s3)nc3cccnc32)c1
CC(C)c1ccc(NC(=O)Cn2c3ncccc3c(=O)n2-c2ccccc2)cc1
O=C(c1cnc(Cl)c(Cl)c1)N1CCN(S(=O)(=O)c2ccc(F)cc2)CC1
Cc1ccc(S(=O)(=O)N2CCN(C(=O)Cc3sc(C)nc3-c3ccc(F)cc3)CC2)c(C)c1
CCOc1ccc(N=Cc2c(O)n(-c3cccc(C)n3)c(=O)c3ccccc23)cc1
Cc1ccc(-n2c(SCC(=O)N3c4ccccc4Sc4ccccc43)nnc2-c2ccncc2)cc1
O=C(NCCC1=CCCCC1)c1ccc2c(c1)N(Cc1ccccc1F)C(=O)c1ccccc1S2(=O)=O
CCCc1nn2c(=O)cc(COC(=O)c3ccc(NC(=O)C(C)Oc4ccccc4)cc3)nc2s1 (stereo unspecified)
O=C1CC(c2nnc(Cc3ccc(Cl)cc3)o2)CN1c1ccccc1 (stereo unspecified)
CCCCNC(=O)C1CCCN(c2nnc(C)c3c(C)n(-c4ccc(Cl)cc4)nc23)C1 (stereo unspecified)
COc1ccc(CCNC(=O)CCCn2c(=O)c3ccccc3n(Cc3ccc(C)cc3)c2=O)cc1OC
CCOC(=O)c1c(NC(=O)c2ccc(S(=O)(=O)N3CCCC(C)C3)cc2)sc2c1CCN(C(C)C)C2 (stereo unspecified)
CCCn1nnc2sc3c(c2c1=O)CCC(C)C3 (stereo unspecified)
COc1ccc(-c2cc(C(=O)NCc3cc(OC)c(OC)c(OC)c3)[nH]n2)cc1
Cc1cc(C(C)(C)C)cc(S(=O)(=O)Nc2ccc(C(=O)O)cc2)c1C
COc1ccccc1C(=O)NNC(=O)CCN1C(=O)/C(=C\c2ccccc2)SC1=S
Cc1ccc(Cl)cc1NC(=O)Cc1ccc(-n2c(C)nc3cccnc32)cc1
O=C1OC(/C=C/c2ccccc2)=NC/1=C/c1ccco1
Nc1ccc(S(=O)(=O)NC(=O)c2ccccc2)cc1
COc1cccc(OC)c1C(=O)NC(=S)NCc1ccco1
Cn1c(=O)[nH]c(=O)c2c1nc(N1CCN(C(c3ccccc3)c3ccccc3)CC1)n2CCO
O=C(COc1ccccc1F)Nc1ccc(C(=O)OCc2cc(=O)n3nc(C4CC4)sc3n2)cc1
Cc1cc([N+](=O)[O-])ccc1NC1CCCC1
Cc1nnc(N2CCC(C(=O)Nc3ccc(F)cc3)CC2)c2nn(-c3ccc(Cl)cc3)c(C)c12
CC(C)(C)OC(=O)NCCCCCC(=O)N/N=C/c1coc2ccccc2c1=O
Cc1ccc(C2=CSC3=NS(=O)(=O)CCN23)cc1C
Cc1c(-c2nc(-c3ccc4c(c3)OCO4)no2)nnn1-c1ccc(Br)cc1F
CCC(=O)Nc1nnc(S(=O)(=O)N(CC(C)C)c2ccccc2)s1
CC(=O)c1cccc(Nc2ccc3cc(S(=O)(=O)N4CCC(C)CC4)ccc3n2)c1
Cc1cccc(OCC(=O)NC2CC(C)(C)NC(C)(C)C2)c1
Cc1cccc(C)c1OCC(O)CN1CCCCC1 (stereo unspecified)
COc1ccc(CCNC(=O)c2ccc(CSCc3ccc(C)cc3)o2)cc1OC
O=C(NCc1ccccc1)C(=O)NCC(c1ccco1)S(=O)(=O)c1ccc(Cl)cc1 (stereo unspecified)

activity, negative = inhibition, inactive:
C/C(=N\NC(=O)Cc1ccccc1[N+](=O)[O-])c1cccnc1 79.8% [at 102 µM]
CCCOc1ccccc1C(=O)NCCCC(=O)O -1.32% [at 102 µM]
CC(=O)Nc1ccc(S(=O)(=O)N2CCN(S(=O)(=O)c3cccs3)CC2)cc1 -24.6% [at 102 µM]
CCN(CC)S(=O)(=O)c1ccc2nc(COC(=O)c3n[nH]c4ccccc34)[nH]c2c1 12.7% [at 12.7 µM]
CCOc1cc(/C=N/NC(=O)c2cccc(S(=O)(=O)N3CCOCC3)c2)ccc1OCC(=O)N(C)C -7.27% [at 102 µM]
CCN1CCN(C(=O)N(Cc2ccc(Cl)cc2)S(=O)(=O)c2ccc(C)cc2)CC1 19.8% [at 2.33 µM]
CCn1nc(C(=O)NNC(=O)C2CSC3(C)CCC(=O)N23)c2ccccc2c1=O (stereo unspecified) 2.22% [at 12.7 µM]
CS(=O)(=O)Nc1cccc(C2=NN(C(=O)c3cccc(F)c3)C(c3cccs3)C2)c1 (stereo unspecified) -0.685% [at 102 µM]
CC(=O)Nc1ccc(NC(=O)C(NS(=O)(=O)c2ccc3c(c2)OCCO3)C(C)C)cc1 (stereo unspecified) 15.5% [at 12.7 µM]
Cc1cc(=O)[nH]c(SCC(=O)N2c3ccccc3CC2C)n1 (stereo unspecified) -1.7% [at 12.7 µM]
COc1ccc(S(=O)(=O)N2CCOCC2)cc1C(=O)NC1CCCCC1 18.8% [at 102 µM]
O=C(O)CCn1c(Cc2ccccc2)nc2ccccc21 13.2% [at 102 µM]
CCc1cc(-c2nnc(SCC(=O)NC3CC3)n2C)cs1 87.8% [at 102 µM]
CCCCN(C(=O)C1=NN(c2cc(C)ccc2C)C(=O)CC1)c1c(N)n(CCC)c(=O)[nH]c1=O -9.41% [at 12.7 µM]
CCOC(=O)C1=C(CCc2ccccc2)NC(=O)NC1c1ccc2ccccc2c1 (stereo unspecified) -5.48% [at 102 µM]
O=C(C1CCCO1)N1CCC(c2nc3ccccc3[nH]2)CC1 (stereo unspecified) -28.9% [at 12.7 µM]
Cc1ccc(C(=O)NNC(=O)c2ccc3c(c2)OCCO3)cc1 8.51% [at 2.33 µM]

Source: PubChem BioAssay AID504332 (National Center for Advancing Translational Sciences (NCATS), 2011)
